# Experimental data as given in the supplement of paper PMC8728848.
# The entries come from a sample that favours the strongest signals as a whole.
# How the values were obtained:
# Experiment in all cases: glycan array binding signal (z-score within array); higher = stronger binding
# Conditions in all cases: glycan notation: IUPAC condensed, linker removed
# [1] = target: Fuc(a1-2)Gal(b1-3)GalNAc(b1-4)[Neu5Ac(a2-3)]Gal(b1-4)Glc
# Summary of the method: (§1)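 Glycan array data came from 3228 arrays in the Consortium for Functional Glycomics database, and only arrays with an available protein sequence were kept. Glycan names were put into IUPAC-condensed notation, and columns mapping to the same glycan were averaged. The binding signal is a within-array Z-score, averaged across arrays of one protein sequence run at different concentrations or buffers and across linkers. A negative Z-score can be read as non-binding.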
# [2] = target: Fuc(a1-2)Gal(b1-3)GlcNAc6S
# Summary of the method: as §1
# [3] = target: Fuc(a1-2)Gal(b1-3)[Fuc(a1-4)]GlcNAc(b1-3)[Fuc(a1-3)[Gal(b1-4)]GlcNAc(b1-6)]Gal(b1-4)Glc
# Summary of the method: as §1
# Fuc(a1-2)Gal(b1-4)Glc6S = target: Fuc(a1-2)Gal(b1-4)Glc6S
# Summary of the method: as §1
# Fuc(a1-2)Gal(b1-4)GlcNAc = target: Fuc(a1-2)Gal(b1-4)GlcNAc
# Summary of the method: as §1
# [4] = target: Fuc(a1-2)Gal(b1-4)GlcNAc(b1-2)Man(a1-3)[Fuc(a1-2)Gal(b1-4)GlcNAc(b1-2)Man(a1-6)]Man(b1-4)GlcNAc(b1-4)[Fuc(a1-6)]GlcNAc
# Summary of the method: as §1
# [5] = target: Fuc(a1-2)Gal(b1-4)GlcNAc(b1-3)Gal(b1-4)GlcNAc
# Summary of the method: as §1
# [6] = target: Fuc(a1-2)Gal(b1-4)[Fuc(a1-3)]GlcNAc(b1-3)GalNAc
# Summary of the method: as §1
# [7] = target: Fuc(a1-2)[Gal(a1-3)]Gal(b1-4)[Fuc(a1-3)]Glc
# Summary of the method: as §1
# [8] = target: Fuc(a1-2)[GalNAc(a1-3)]Gal(b1-4)Glc
# Summary of the method: as §1
# [9] = target: Fuc(a1-2)[GalNAc(a1-3)]Gal(b1-4)GlcNAc(b1-2)Man(a1-3)[Fuc(a1-2)[GalNAc(a1-3)]Gal(b1-4)GlcNAc(b1-2)Man(a1-6)]Man(b1-4)GlcNAc(b1-4)[Fuc(a1-6)]GlcNAc
# Summary of the method: as §1
# [10] = target: Fuc(a1-2)[GalNAc(a1-3)]Gal(b1-4)GlcNAc(b1-6)GalNAc
# Summary of the method: as §1
# [11] = target: Fuc(a1-2)[GalNAc(a1-3)]Gal(b1-4)[Fuc(a1-3)]GlcNAc
# Summary of the method: as §1
# [12] = target: Fuc(a1-2)[GalNAc(a1-3)]Gal(b1-4)[Fuc(a1-3)]GlcNAc(b1-3)GalNAc
# Summary of the method: as §1
# [13] = target: Fuc(a1-3)[Gal(b1-4)]GlcNAc(b1-2)Man(a1-3)[Fuc(a1-3)[Gal(b1-4)]GlcNAc(b1-2)Man(a1-6)]Man(b1-4)GlcNAc(b1-4)[Fuc(a1-6)]GlcNAc
# Summary of the method: as §1
# [14] = target: Fuc(a1-3)[Gal(b1-4)]GlcNAc(b1-3)Gal(b1-4)[Fuc(a1-3)]GlcNAc(b1-3)Gal(b1-4)[Fuc(a1-3)]GlcNAc
# Summary of the method: as §1
# [15] = target: Fuc(a1-3)[Gal(b1-4)]GlcNAc6S
# Summary of the method: as §1
# [16] = target: Gal(a1-3)Gal(b1-4)[Fuc(a1-3)]GlcNAc(b1-2)Man(a1-3)[Gal(a1-3)Gal(b1-4)[Fuc(a1-3)]GlcNAc(b1-2)Man(a1-6)]Man(b1-4)GlcNAc(b1-4)GlcNAc
# Summary of the method: as §1
# [17] = target: Gal(a1-4)Gal(b1-4)GlcNAc(b1-2)Man(a1-3)[Gal(a1-4)Gal(b1-4)GlcNAc(b1-2)Man(a1-6)]Man(b1-4)GlcNAc(b1-4)GlcNAc
# Summary of the method: as §1
# [18] = target: Gal(b1-3)GlcNAc(b1-2)[Gal(b1-3)GlcNAc(b1-6)]Man(a1-6)[Gal(b1-3)GlcNAc(b1-2)Man(a1-3)]Man(b1-4)GlcNAc(b1-4)GlcNAc
# Summary of the method: as §1
# [19] = target: Gal(b1-3)GlcNAc(b1-3)Gal(b1-4)[Fuc(a1-3)]GlcNAc
# Summary of the method: as §1
# [20] = target: Gal(b1-3)GlcNAc(b1-6)Gal(b1-4)GlcNAc
# Summary of the method: as §1
# [21] = target: Gal(b1-4)GlcNAc(b1-2)Man(a1-3)[Gal(b1-4)GlcNAc(b1-2)Man(a1-6)][GlcNAc(b1-4)]Man(b1-4)GlcNAc(b1-4)[Fuc(a1-6)]GlcNAc
# Summary of the method: as §1
# [22] = target: Gal(b1-4)GlcNAc(b1-3)Gal(b1-4)GlcNAc(b1-2)[Gal(b1-4)GlcNAc(b1-3)Gal(b1-4)GlcNAc(b1-6)]Man(a1-6)[Gal(b1-4)GlcNAc(b1-3)Gal(b1-4)GlcNAc(b1-2)Man(a1-3)]Man(b1-4)GlcNAc(b1-4)GlcNAc
# Summary of the method: as §1
binder,measurement,setting,value
GS7807H-bfa-490-18-490 (Bacteroides fragilis) (protein) GNLEEMNIDPDNATQTHPKLLLTQICMNAFKRGTDGMYATKKVIQADGESADQYYKWTRGSFGYYDNLRNVQKMGEEAERVNAPVYTALTKFFRAYYFYELTLRFGDIPYSQALKGEKEEIYTPEYDAQEDVFAGILQELREADEILANDASVIDGDIIYNGNSTQWRKLINSFRLKVLMTLSNHTTVGNINIASEFKNIATNSPLMNSLADNGQLVYLDQQGNRYPQFNAQWSGYYMDDTFIQRMRERRDPRLFIFSAQTNKGKTEGKPIDDFSSYEGGDPAAPYSDAIIKVSEGTISPINDRFRTDPIVEPTMLMGYAELQQILAEAVVRGWISGNAQTYYEKGIRASFSFYETHAKDYAGYLNENAVAQYLKEPLVDFTQASGTEEQIERIIMQKYLVTFYQGNWDSFYEQLRTGYPDFRRPAGTEIPKRWMYPQGEYDNNGTNVETAITRQFGAGNDKINQATWWQKKS,glycan array binding signal (z-score),[1],-0.424
same,glycan array binding signal (z-score),[2],0.079
same,glycan array binding signal (z-score),[3],-0.223
same,glycan array binding signal (z-score),Fuc(a1-2)Gal(b1-4)Glc6S,-0.448
same,glycan array binding signal (z-score),Fuc(a1-2)Gal(b1-4)GlcNAc,-0.024
same,glycan array binding signal (z-score),[4],2.33
same,glycan array binding signal (z-score),[5],-0.786
same,glycan array binding signal (z-score),[6],0.672
same,glycan array binding signal (z-score),[7],-0.426
same,glycan array binding signal (z-score),[8],-0.704
same,glycan array binding signal (z-score),[9],0.217
same,glycan array binding signal (z-score),[10],-0.479
same,glycan array binding signal (z-score),[11],0.449
same,glycan array binding signal (z-score),[12],0.984
same,glycan array binding signal (z-score),[13],1.38
same,glycan array binding signal (z-score),[14],0.166
same,glycan array binding signal (z-score),[15],-0.707
same,glycan array binding signal (z-score),[16],1.36
same,glycan array binding signal (z-score),[17],6.27
same,glycan array binding signal (z-score),[18],2.29
same,glycan array binding signal (z-score),[19],0.374
same,glycan array binding signal (z-score),[20],9.32
same,glycan array binding signal (z-score),[21],-0.8
same,glycan array binding signal (z-score),[22],11.2
